Assay results published in ChEMBL document CHEMBL2218924, “A broad activity screen in support of a chemogenomic map for kinase signalling research and drug discovery” (Biochem J, 2013).

Columns and labels:
[1] = target: T1, Serine/threonine-protein kinase 3 (Homo sapiens) (UniProt Q13188); settings: at 10 µM
T1 sequence (whole entry): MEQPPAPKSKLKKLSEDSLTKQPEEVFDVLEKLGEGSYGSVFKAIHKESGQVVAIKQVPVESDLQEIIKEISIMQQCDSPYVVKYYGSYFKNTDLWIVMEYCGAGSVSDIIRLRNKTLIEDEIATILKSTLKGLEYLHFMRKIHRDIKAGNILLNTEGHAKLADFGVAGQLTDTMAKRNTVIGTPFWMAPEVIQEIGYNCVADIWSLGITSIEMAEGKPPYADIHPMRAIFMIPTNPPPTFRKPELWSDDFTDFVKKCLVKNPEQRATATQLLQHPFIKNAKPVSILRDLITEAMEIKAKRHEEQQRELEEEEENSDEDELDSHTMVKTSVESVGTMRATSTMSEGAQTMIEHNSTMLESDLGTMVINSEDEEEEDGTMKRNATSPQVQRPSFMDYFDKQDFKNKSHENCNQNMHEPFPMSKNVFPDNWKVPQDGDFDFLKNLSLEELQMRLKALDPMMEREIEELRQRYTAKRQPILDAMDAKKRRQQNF

[2] = target: Serine/threonine-protein kinase 24 (Homo sapiens) (UniProt Q9Y6E0); settings: at 1 µM
Serine/threonine-protein kinase 24 (Homo sapiens), sequence (Q9Y6E0 whole entry, looked up): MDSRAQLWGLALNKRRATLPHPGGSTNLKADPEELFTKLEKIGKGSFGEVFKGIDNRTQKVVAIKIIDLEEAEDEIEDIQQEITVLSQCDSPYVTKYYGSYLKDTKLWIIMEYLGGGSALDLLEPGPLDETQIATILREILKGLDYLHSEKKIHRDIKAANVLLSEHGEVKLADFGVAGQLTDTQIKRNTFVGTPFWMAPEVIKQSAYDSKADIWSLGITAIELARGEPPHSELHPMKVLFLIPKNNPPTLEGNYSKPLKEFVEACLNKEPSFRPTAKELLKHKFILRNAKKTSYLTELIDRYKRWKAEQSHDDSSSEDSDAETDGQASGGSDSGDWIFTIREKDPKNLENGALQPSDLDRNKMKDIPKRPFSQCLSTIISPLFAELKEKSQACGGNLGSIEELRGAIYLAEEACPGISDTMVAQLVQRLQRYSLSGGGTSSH

[3] = target: Serine/threonine-protein kinase 24 (Homo sapiens) (UniProt Q9Y6E0); settings: at 10 µM
[4] = target: T2, Tyrosine-protein kinase Mer (Homo sapiens) (UniProt Q12866); settings: at 10 µM
T2 sequence (whole entry): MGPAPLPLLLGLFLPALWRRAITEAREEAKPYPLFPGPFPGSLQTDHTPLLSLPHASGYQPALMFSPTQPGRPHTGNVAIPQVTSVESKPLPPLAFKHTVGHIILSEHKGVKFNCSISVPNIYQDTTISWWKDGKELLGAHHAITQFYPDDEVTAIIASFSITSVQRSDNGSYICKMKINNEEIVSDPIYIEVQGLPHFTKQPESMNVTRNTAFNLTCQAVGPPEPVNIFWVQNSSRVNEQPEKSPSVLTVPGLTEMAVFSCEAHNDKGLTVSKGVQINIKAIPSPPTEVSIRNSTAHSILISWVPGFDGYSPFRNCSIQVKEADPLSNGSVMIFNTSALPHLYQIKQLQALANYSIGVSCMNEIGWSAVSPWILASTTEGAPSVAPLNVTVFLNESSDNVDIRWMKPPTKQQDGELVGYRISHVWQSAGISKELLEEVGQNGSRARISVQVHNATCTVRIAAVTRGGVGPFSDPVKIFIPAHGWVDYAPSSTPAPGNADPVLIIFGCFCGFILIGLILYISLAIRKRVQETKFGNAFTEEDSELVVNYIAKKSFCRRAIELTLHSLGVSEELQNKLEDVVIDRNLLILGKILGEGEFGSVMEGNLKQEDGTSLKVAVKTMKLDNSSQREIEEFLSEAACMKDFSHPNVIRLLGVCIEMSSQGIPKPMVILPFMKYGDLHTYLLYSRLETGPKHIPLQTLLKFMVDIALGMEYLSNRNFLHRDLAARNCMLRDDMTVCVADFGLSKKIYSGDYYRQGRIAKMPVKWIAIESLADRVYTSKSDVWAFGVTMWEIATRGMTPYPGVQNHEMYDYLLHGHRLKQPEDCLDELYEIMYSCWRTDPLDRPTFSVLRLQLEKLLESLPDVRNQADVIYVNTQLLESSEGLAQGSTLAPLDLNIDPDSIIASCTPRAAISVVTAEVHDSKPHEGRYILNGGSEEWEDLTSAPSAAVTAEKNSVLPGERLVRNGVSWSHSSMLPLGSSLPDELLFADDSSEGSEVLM

[5] = target: Hepatocyte growth factor receptor (Homo sapiens) (UniProt P08581); settings: at 1 µM
Hepatocyte growth factor receptor (Homo sapiens), sequence (P08581 whole entry): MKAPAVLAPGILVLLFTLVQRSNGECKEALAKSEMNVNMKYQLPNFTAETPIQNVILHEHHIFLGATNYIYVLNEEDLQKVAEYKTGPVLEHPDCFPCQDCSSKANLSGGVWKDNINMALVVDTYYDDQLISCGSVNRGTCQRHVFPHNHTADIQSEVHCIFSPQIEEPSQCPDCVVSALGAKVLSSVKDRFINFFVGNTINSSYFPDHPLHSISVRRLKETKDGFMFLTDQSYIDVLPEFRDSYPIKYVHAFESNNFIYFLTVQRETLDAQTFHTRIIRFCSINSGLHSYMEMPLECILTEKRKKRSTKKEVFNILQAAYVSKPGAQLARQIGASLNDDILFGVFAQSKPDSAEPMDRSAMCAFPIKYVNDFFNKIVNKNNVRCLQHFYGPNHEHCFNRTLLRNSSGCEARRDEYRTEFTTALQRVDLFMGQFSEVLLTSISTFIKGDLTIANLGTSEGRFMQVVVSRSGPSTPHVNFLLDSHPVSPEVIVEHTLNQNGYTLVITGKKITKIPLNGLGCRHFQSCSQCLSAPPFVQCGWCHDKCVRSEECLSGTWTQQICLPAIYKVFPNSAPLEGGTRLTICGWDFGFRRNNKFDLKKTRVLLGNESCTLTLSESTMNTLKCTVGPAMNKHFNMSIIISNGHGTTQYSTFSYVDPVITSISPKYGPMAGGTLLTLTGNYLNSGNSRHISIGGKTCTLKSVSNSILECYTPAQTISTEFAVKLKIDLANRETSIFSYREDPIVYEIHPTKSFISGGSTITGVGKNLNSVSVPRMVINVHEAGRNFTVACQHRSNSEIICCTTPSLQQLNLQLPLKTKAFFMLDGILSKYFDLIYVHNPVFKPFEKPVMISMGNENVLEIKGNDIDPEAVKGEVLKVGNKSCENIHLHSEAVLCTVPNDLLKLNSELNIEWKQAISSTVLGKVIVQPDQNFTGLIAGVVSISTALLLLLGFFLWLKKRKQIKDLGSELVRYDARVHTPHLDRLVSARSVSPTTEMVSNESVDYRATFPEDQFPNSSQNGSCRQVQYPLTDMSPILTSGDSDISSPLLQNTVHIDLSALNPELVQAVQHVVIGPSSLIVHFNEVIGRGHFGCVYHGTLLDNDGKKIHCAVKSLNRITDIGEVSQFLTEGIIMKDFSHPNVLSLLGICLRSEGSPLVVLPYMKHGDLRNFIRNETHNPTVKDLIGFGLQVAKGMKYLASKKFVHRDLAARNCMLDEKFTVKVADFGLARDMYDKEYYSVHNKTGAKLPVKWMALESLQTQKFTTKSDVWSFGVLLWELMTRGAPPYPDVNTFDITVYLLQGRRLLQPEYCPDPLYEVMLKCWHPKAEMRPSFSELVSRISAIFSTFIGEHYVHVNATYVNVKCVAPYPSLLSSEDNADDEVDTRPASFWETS

[6] = target: Hepatocyte growth factor receptor (Homo sapiens) (UniProt P08581); settings: at 10 µM
[7] = target: MAP kinase-interacting serine/threonine-protein kinase 2 (Homo sapiens) (UniProt Q9HBH9); settings: at 10 µM
MAP kinase-interacting serine/threonine-protein kinase 2 (Homo sapiens), sequence (Q9HBH9 whole entry, looked up): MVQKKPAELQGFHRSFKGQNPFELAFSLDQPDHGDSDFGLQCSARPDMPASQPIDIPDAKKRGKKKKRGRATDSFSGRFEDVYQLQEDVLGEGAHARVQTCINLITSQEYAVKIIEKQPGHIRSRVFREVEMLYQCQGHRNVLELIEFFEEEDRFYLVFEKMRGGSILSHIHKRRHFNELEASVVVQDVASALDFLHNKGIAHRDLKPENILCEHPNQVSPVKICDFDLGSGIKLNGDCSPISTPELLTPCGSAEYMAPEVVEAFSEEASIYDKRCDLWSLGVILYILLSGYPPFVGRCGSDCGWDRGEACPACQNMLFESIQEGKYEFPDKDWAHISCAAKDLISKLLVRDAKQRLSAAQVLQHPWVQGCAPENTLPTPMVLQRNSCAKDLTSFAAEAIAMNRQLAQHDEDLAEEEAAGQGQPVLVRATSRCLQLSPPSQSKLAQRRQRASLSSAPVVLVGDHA

[8] = target: MAP kinase-interacting serine/threonine-protein kinase 2 (Homo sapiens) (UniProt Q9HBH9); settings: at 1 µM
[9] = target: T1, Serine/threonine-protein kinase 3 (Homo sapiens); settings: at 1 µM
[10] = target: T2, Tyrosine-protein kinase Mer (Homo sapiens); settings: at 1 µM

| Structure (SMILES) | residual activity [1] [%] | residual activity [2] [%] | residual activity [3] [%] | residual activity [4] [%] | residual activity [5] [%] | residual activity [6] [%] | residual activity [7] [%] | residual activity [8] [%] | residual activity [9] [%] | residual activity [10] [%] |
| --- | --- | --- | --- | --- | --- | --- | --- | --- | --- | --- |
| O=C(c1ccccc1)c1ccc(N2CCOCC2)cc1O | 95 | 86 | 68 | 85 | 86 | 66 | 80 | – | – | – |
| COc1ccc(-c2cnc3c(-c4ccsc4)cnn3c2)cc1 | – | 67 | 81 | – | – | – | 87 | 95 | – | – |
| CC(C)(C)n1nc(Cc2cccc3ccccc23)c2c(N)ncnc21 | 29 | – | 32 | – | 128 | 73 | 98 | 113 | 91 | – |
| Nc1ncnc2c1cnn2-c1ccccc1 | 93 | 68 | 84 | 92 | 98 | 85 | 22 | 56 | – | 101 |
| Fc1ccc(-c2nc3n(c2-c2ccncc2)CCS3)cc1 | – | 99 | 89 | – | 130 | 100 | – | – | 99 | – |
| CCN1/C(=C/C(C)=O)Sc2ccc(OC)cc21 | – | 69 | 74 | – | – | – | – | – | – | – |
| O=c1cc(N2CCOCC2)oc2c(-c3ccccc3)cccc12 | – | 59 | 55 | – | – | – | – | – | – | – |
| O=C1C(Cl)=C(N2C(=O)CCC2=O)C(=O)c2ccccc21 | 83 | 78 | 79 | 92 | – | 95 | 94 | 102 | – | 90 |
| Cc1cc(C)c(/C=C2\C(=O)Nc3ccccc32)[nH]1 | – | – | 72 | 2 | 101 | 98 | – | – | – | 4 |
| CCCCc1c(-c2ccc(OC)cc2)[nH]c2nccnc12 | 68 | 70 | 60 | 80 | 118 | – | – | – | – | 68 |
| COc1ccc2c(c1)c(C1=C(c3c[nH]c4ccccc34)C(=O)NC1=O)cn2CCCN(C)C | – | 21 | 5 | 10 | 111 | – | 82 | 105 | – | 81 |
| c1ccc(-c2cnc(Nc3ccc(OCCN4CCCC4)cc3)s2)cc1 | – | 67 | 80 | 17 | 78 | 44 | 7 | 21 | 109 | 81 |
